# High-throughput results from PubChem BioAssay.
# Measles inh – inhibitors of measles virus growth in infected cells; z-score (no concentration beside the values); AID 745; 33,000 compounds, 0.1% hits; infected Vero cells, GFP fluorescence, 64 h; active compounds read low; in the data active means z-score below about -3
# An asterisk follows results filed as active. Shown is part of a subset that was picked to be rich in hits.
SMILES,Measles inh
Cc1ccccc1OCCn1c(SCC(N)=O)nc2ccccc21,1.5
Cc1ccc(CNC(=O)c2cnn3c(C)c(Cc4ccc(F)cc4)c(C)nc23)cc1,-2
NS(=O)(=O)c1ccc(CCNC(=O)C2CCCN(S(=O)(=O)c3cccc4nsnc34)C2)cc1 (stereo not drawn),-0.81
C=CCN1CCC(=O)Nc2ccccc21,-0.89
CCCOc1ccc(C2NC(=O)NC(C)=C2C(=O)OC2CCCC2)cc1OC (stereo not drawn),-0.44
COc1ccc(C)cc1NC(=O)C1CCN(C(=O)c2ccccc2C)CC1,-0.49
CCOc1cccc2c1OC1(C)C(C(=O)N(C)C)C2NC(=S)N1c1ccccc1C (stereo not drawn),-0.25
CC1(C)C(=O)N(Cc2ccccc2)c2ccccc2N1C(=O)c1ccc(Br)cc1,-4*
Cc1ccc(Nc2cc(C)nc(-c3ccccc3)n2)cc1,-3.7*
O=C(NCCN1CCOCC1)C1CCCN(S(=O)(=O)c2cccc3nsnc23)C1 (stereo not drawn),-0.04
CCOc1ccc(NC(=O)CN2C(=O)C3C4CCC(C4)C3C2=O)cc1 (stereo not drawn),-3.2*
COC(=O)c1c(NC(=O)COc2ccc([N+](=O)[O-])cc2)sc(C)c1C,-0.63
COc1ccc(Nc2nc(-c3ccc(C)cc3)nc3ccccc23)cc1OC,-1.9
CN(Cc1ccccc1)C(=O)CN1C(=O)CSc2ccc(S(=O)(=O)N(C)C3CCCCC3)cc21,1.4
N#Cc1ccc(N2C(=O)C3C4C=CC(C4)C3C2=O)cc1 (stereo not drawn),0.54
COc1ccc(Cc2nc(C)cc(Cl)n2)cc1Cl,-3.8*
Cc1cc(C)c(S(=O)(=O)NCC2CCC(C(=O)N3CCc4ccccc4C3)CC2)c(C)c1 (stereo not drawn),0.56
CC1=C(C(=O)OC2CCCCCC2)C(c2ccc3c(c2)OCO3)C2=C(CC(C)(C)CC2=O)N1 (stereo not drawn),-0.08
O=C(Nc1ccc(NC(=O)c2cccc([N+](=O)[O-])c2)c(Cl)c1)c1cccc([N+](=O)[O-])c1,-0.55
CCCCn1ccc(=N)cc1,0.01
Cc1ccc(S(=O)(=O)c2c(C)nn(-c3ccccc3)c2OC(=O)c2ccc([N+](=O)[O-])cc2)cc1,-1
O=C(Nc1cc(C(F)(F)F)ccc1Cl)c1cc2n(n1)C(C(F)(F)F)CC(c1ccc3c(c1)OCO3)N2 (stereo not drawn),1
CCOC(=O)C1=C(C)Nc2nc(SCc3ccccc3F)nn2C1c1ccc(C)cc1 (stereo not drawn),-1.2
COc1cc(N/C(N)=N\c2nc3c(c(=O)[nH]2)CCCC3)cc(OC)c1,-1.8
CCCCCSc1nc2ccccc2[nH]1,-0.16
SMILES,Measles inh
COc1nc(Cl)cc(C)c1C(=O)NCc1ccc(Cl)cc1,-0.85
CCOc1ccc(N=c2oc3c(C)ncc(CO)c3cc2C(N)=O)cc1,-0.15
Nc1nnc(SCC(=O)Nc2ccc(F)c([N+](=O)[O-])c2)s1,0.6
COc1ccc(-c2ncnn2-c2sc3c(c2C#N)CCCCCC3)cc1,-0.7
Cc1cc(C(=O)Nc2sc3c(c2C(=O)OC(C)C)CCCC3)ccc1[N+](=O)[O-],1.6
COc1ccc(-c2cc(C(=O)Nc3ccc(C)cc3)no2)cc1OC,-0.87
O=C(Nc1cccc(-c2nc3ccccc3s2)c1)c1ccc(Br)o1,-4.2*
COCCn1c(=O)[nH]c2cc(C(=O)NCCN3CCN(c4ccccc4)CC3)ccc2c1=O,-3.6*
O=C(COC(=O)c1ccc2c(c1)C(=O)N(c1ccc([N+](=O)[O-])cc1)C2=O)c1ccccc1,0.42
COCCCNC(=O)c1ccc2c(=O)n(CCOC)c(=O)[nH]c2c1,0.63
O=[N+]([O-])c1ccc(-c2cn(-c3cccc(Cl)c3)c(=S)[nH]2)cc1,-0.27
c1ccc(-c2cn3c4ccccc4n(CCN4CCCCC4)c3n2)cc1,-3.1*
Cc1cc(N2CCN(C)CC2)nc2ccc(NC(=O)c3cccc(C(F)(F)F)c3)cc12,0.66
Cc1cccc(C)c1OCCCCCCN1CCOCC1,-0.51
